The results in this text go back to the supplement of paper PMC8728848.

What all share (assay): glycan array binding signal (z-score within array); higher = stronger binding
What all share (conditions): glycan notation: IUPAC condensed, linker removed

Assay [1] concerns Man(a1-2)Man(a1-2)Man(a1-3)Man. The essentials:
(§1)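 The Consortium for Functional Glycomics database supplied 3228 glycan arrays, of which those lacking an available protein sequence were dropped. The binding signal, a within-array Z-score, was averaged across arrays of the same protein sequence and across linkers. Negative scores can be read as non-binding.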

For assay [2], the system named is Man(a1-3)[Man(a1-6)]Man(a1-6)[Man(a1-2)Man(a1-3)]Man(b1-4)GlcNAc(b1-4)GlcNAc. The essentials:
as §1

For a further assay, the system named is Man(a1-3)[Man(a1-6)]Man. The essentials:
as §1

In assay [3] the test system is Neu5Ac(a2-3)Gal(b1-3)GalNAc(b1-4)[Neu5Ac(a2-3)]Gal(b1-4)Glc. The essentials: as §1
For assay [4], the system named is Neu5Ac(a2-3)Gal(b1-3)GalNAc(b1-4)[Neu5Ac(a2-8)Neu5Ac(a2-3)]Gal(b1-4)Glc. The essentials:
as §1

Assay [5] relates to Neu5Ac(a2-3)Gal(b1-3)GlcNAc(b1-2)Man(a1-3)[GlcNAc(b1-4)][Neu5Ac(a2-3)Gal(b1-3)GlcNAc(b1-2)Man(a1-6)]Man(b1-4)GlcNAc(b1-4)GlcNAc. The essentials: as §1
Assay [6] concerns Man(a1-2)Man(a1-2)Man(a1-6)[Man(a1-3)]Man. The essentials:
as §1

Another assay relates to Man(a1-2)Man(a1-3)Man. In outline: as §1
Assay [7] concerns Man(a1-2)Man(a1-3)[Man(a1-2)Man(a1-6)]Man(a1-6)[Man(a1-2)Man(a1-2)Man(a1-3)]Man(b1-4)GlcNAc(b1-4)GlcNAc. In outline:
as §1

The test system of assay [8] is Man(a1-2)Man(a1-3)[Man(a1-2)Man(a1-6)]Man(a1-6)[Man(a1-2)Man(a1-2)Man(a1-3)]Man. In outline: as §1
Assay [9] relates to Man(a1-2)Man(a1-3)[Man(a1-2)Man(a1-6)]Man. In outline:
as §1

Assay [10] relates to Man(a1-2)Man(a1-3)[Man(a1-6)]Man(a1-6)[Man(a1-2)Man(a1-3)]Man(b1-4)GlcNAc(b1-4)GlcNAc. The essentials:
as §1

Assay [11] concerns Man(a1-2)Man(a1-6)[Man(a1-3)]Man(a1-6)[Man(a1-2)Man(a1-2)Man(a1-3)]Man(b1-4)GlcNAc(b1-4)GlcNAc. In outline:
as §1

Assay [12] concerns Man(a1-2)Man(a1-6)[Man(a1-3)]Man(a1-6)[Man(a1-2)Man(a1-2)Man(a1-3)]Man. The essentials: as §1
Assay [13] deals with Man(a1-3)[Man(a1-6)]Man(b1-4)GlcNAc(b1-4)[Fuc(a1-6)]GlcNAc. The essentials:
as §1

For assay [14], the system named is Neu5Ac(a2-3)Gal(b1-3)GalNAc. The essentials:
as §1

Assay [15] relates to Neu5Ac(a2-3)Gal(b1-3)GlcNAc(b1-3)Gal(b1-3)GlcNAc. The essentials:
as §1

A further assay relates to Man(b1-4)GlcNAc. In outline:
as §1

A further assay deals with MurNAc(b1-4)GlcNAc. In outline:
as §1

Another assay deals with Kdn(a2-3)Gal(b1-4)GlcNAc. In outline: as §1

The full list was thinned out, with the strongest signals kept by preference.

Take Wza (Escherichia coli), P0A930: the “glycan array binding signal (z-score)” value in assay [1] was 2.8; in [2], 0.776; in the assay on Man(a1-3)[Man(a1-6)]Man, 1.81.

“AgI/II Vhelical-GFP (Streptococcus mutans)”: the “glycan array binding signal (z-score)” value in assay [3] was 0.244; in assay [4] it was -0.256; in [5] it was 1.2.

In the case of Actinohivin (Actinomycete K97), the “glycan array binding signal (z-score)” value in assay [1] came out at 3.74; in assay [6], 16.1; in the assay on Man(a1-2)Man(a1-3)Man it was 1.82; in assay [7], 3.83; in [8] it was 12.4; in assay [9], 1.78. For the same substance, the “glycan array binding signal (z-score)” value was determined as 3.51 in [10], 6.4 in assay [11] and 8.54 in assay [12].

For BambL (Burhholderia ambifaria), Q0B4G1, the “glycan array binding signal (z-score)” value in the assay on Man(a1-2)Man(a1-3)Man was -0.316.

On to “SpGH101 (Streptococcus pneumoniae), Q8DR60”, for which the entries for the “glycan array binding signal (z-score)” value (with Man(a1-2)Man(a1-3)Man; in [7]) were -0.182 and -0.2, respectively.

For Epa22, the “glycan array binding signal (z-score)” value in assay [13] was -0.324.

As for GspB (Streptococcus gordonii), Q939N5, in [14], the “glycan array binding signal (z-score)” value was 4.52.

Take AgI/IIC123-GFP (Streptococcus mutans): the “glycan array binding signal (z-score)” value was -0.465 in [1]; 0.368 in assay [9]; -0.159 in assay [2]; -0.265 in assay [5]; -0.456 in [15].

As for LcI (Legionella pneumophila), the “glycan array binding signal (z-score)” value was -0.584 in [9], 0.079 with Man(b1-4)GlcNAc, 0.332 with MurNAc(b1-4)GlcNAc and -0.429 in assay [5].

As to “SiiE (Salmonella typhimurium), A0A0H3NVH0”, the entries for the “glycan array binding signal (z-score)” value (in the assay with Kdn(a2-3)Gal(b1-4)GlcNAc; in [11]) were 2.58 and -0.297, respectively.
